Laboratory results published in PubChem BioAssay AID2314 (National Center for Advancing Translational Sciences (NCATS), 2010).
About 37,000 (12%) of roughly 300,000 compounds were called active. No stated cut-off is given here; in the data, active means max response mostly above about 13% (no sharp cut-off); inactive means mostly below about 14%. Many of the other results were omitted from the sample, so actives are more common in it than they were.

Experiment: Cycloheximide Counterscreen for Small Molecule Inhibitors of Shiga Toxin; further: read at 38.3 µM for the half of the compounds with a filed dose; 0% is about no effect
Details: cell reporter, cycloheximide protein synthesis inhibition counterscreen; stronger effect = higher value
In the case of `O=C(CCc1nc2ccccc2c(=O)[nH]1)OCC(=O)c1cccc(Cl)c1`, the max response is reported as -1.24% (inactive). In the case of `COc1ccc(Nc2nnc(C)c3ccccc23)cc1`, the max response is reported as 29.8% (active). For `CCC(C)c1ccc(NC(=S)N2CCCC2)cc1` (configuration not stated), the max response was 35.2% (active). With `O=C(CSc1ccc(-c2ccccn2)nn1)Nc1ccccc1` the max response was 20% (active). With `CSc1ccccc1NC(=O)CN(C)CC(=O)Nc1cccc(Br)c1` the max response was 1.62% (inactive). In the case of `Cc1cccc(NC(=O)NC2(C)CCS(=O)(=O)C2)c1` (configuration not stated), the max response is reported as 1.38% (inactive). With `CC1C(=O)C(C)C(c2ccc(O)cc2)NC1c1ccc(O)cc1` (configuration not stated) the max response was -3.88% (inactive). In the case of `Cc1ccc(/C=N/NC(=O)CSc2ccccn2)o1`, the max response is reported as 17.1% (inactive). In the case of `COc1cc(/C=C/C(=O)N2CCc3ccccc3C2)cc(OC)c1OC`, the max response is reported as 0.558% (inactive). With `O=C(NCc1cccs1)c1ccc2c(c1)ncn2C1CCCC1` the max response was 31.8% (active). With `COCc1ccc(C(=O)NC2CC(C)(C)Cc3c2cnn3-c2ccc(C)cc2)o1` (configuration not stated) the max response was 4.44% (inactive). For `COc1ccc(N=Nc2c(-c3ccc(OC)cc3)[nH]oc2=O)cc1`, the max response was -1.85% (inactive). For `O=C(Nc1ccc(S(=O)(=O)N2CCc3ccccc3C2)cc1)c1ccccc1`, the max response was -1.47% (inactive). In the case of `CCOC(=O)c1c(C(C#N)C#N)cc(C)nc1C`, the max response is reported as 1.41% (inactive). For `Cc1c(CC(=O)NCC(=O)NCC(=O)O)c(=O)oc2cc3oc4c(c3cc12)CCCC4`, the max response was -2.59% (inactive). In the case of `O=C(NCc1ccc2c(c1)OCO2)C(=O)NCC1OCCN1S(=O)(=O)c1ccc(F)cc1` (configuration not stated), the max response is reported as 0.524% (inactive). For `CS(=O)(=O)N(CC(=O)N1CCOCC1)c1cccc(Cl)c1Cl`, the max response was 4.45% (inactive). In the case of `Cc1ccc(C(=O)N2CCC(n3nccc3NC(=O)Nc3cccc(F)c3)CC2)cn1`, the max response is reported as -3.88% (inactive). In the case of `CCn1c(SCC(=O)Nc2nc3ccc(OC)cc3s2)nnc1-c1ccoc1C`, the max response is reported as 23.1% (active). In the case of `O=C(c1cccnc1)N(c1cc2sc(=O)oc2c2ccccc12)S(=O)(=O)c1ccccc1`, the max response is reported as -2.05% (inactive). With `O=C(NNC(=O)C(O)c1ccccc1)NC1CCCCC1` (configuration not stated) the max response was -2.85% (inactive). With `Cc1cc(C(C)(C)C)n2nc(C)c(-c3ccccc3)c2n1` the max response was -2.81% (inactive). With `Cc1ccc2c(c1)C1CN(C)CCC1N2C(=S)Nc1ccc(Cl)cc1Cl` (configuration not stated) the max response was -1.23% (inactive). With `COC(=O)c1cc(NC(=O)c2cccnc2)ccc1N1CCOCC1` the max response was -2.96% (inactive). With `CCOCCCNc1nc(-c2ccccc2)nc2ccccc12` the max response was 7.13% (inactive). In the case of `O=C(CCS(=O)(=O)c1ccccc1)NC1CCCC1`, the max response is reported as 49.1% (active). With `Cc1ccc(CN2C(=O)N/C(=C/c3cc(C)n(-c4ccccn4)c3C)C2=O)cc1` the max response was 33.6% (active). In the case of `COc1cccc(C(=O)Nc2ccc(N3CCCC3)cc2)c1`, the max response is reported as 30.8% (active). In the case of `O=C(Nc1ccccc1F)c1ccccc1-c1ccc(C(F)(F)F)cc1`, the max response is reported as -2.22% (inactive). In the case of `O=C(c1cc2ccccc2s1)N1CCN(c2ccccn2)CC1`, the max response is reported as -0.772% (inactive). With `Cc1c(CCC(=O)O)c(=O)oc2cc3occ(-c4ccccc4)c3cc12` the max response was -1.34% (inactive). In the case of `COc1ccc(CNC(=O)CCN2C(=O)c3ccccc3C2=O)cc1`, the max response is reported as -8.4% (inactive). For `Cc1ccc(N2CCN(C3=NC(=O)/C(=C\c4cccs4)S3)CC2)cc1`, the max response was 3.49% (inactive). With `O=C(Nc1ccc2c(c1)OCCO2)C(c1ccc(F)cc1)N1CCCCC1` (configuration not stated) the max response was -0.355% (inactive). In the case of `CCCC(=O)N(CCN1CCOCC1)c1nc2ccc(OCC)cc2s1`, the max response is reported as 16.6% (inactive). In the case of `COCC(=O)N1CCCC(C(=O)c2ccc(C(F)(F)F)cc2)C1` (configuration not stated), the max response is reported as 2.21% (inactive). With `COc1ccc(CCNC(=O)C(=O)NCc2ccccc2C)cc1OC` the max response was -2.75% (inactive). With `Cc1cccn2c(=O)c(C=O)c(Nc3ccc(S(N)(=O)=O)cc3)nc12` the max response was -2.14% (inactive). In the case of `COc1cc2c(cc1/C=C1/NC(=O)N(c3ccccc3)C1=O)OCO2`, the max response is reported as 6.72% (inactive). In the case of `CCOC(=O)C1=C(c2ccccc2)NC(=S)NC1c1ccc(Cl)cc1` (configuration not stated), the max response is reported as 1.29% (inactive). For `CC(=O)c1cc(-c2ccccc2)n(CCC(=O)NC2CCCCCC2)c1C`, the max response was -2.48% (inactive). For `Nc1ccc(SCCN2C(=O)c3ccccc3C2=O)cc1`, the max response was 30.6% (active). For `N/C(=N\OC(=O)c1cc(-c2ccccc2)nc2ccccc12)c1ccncc1`, the max response was -3.22% (inactive). For `CCOC(=O)N1CCN(C(=O)c2cn(C)c3ccc(S(=O)(=O)N(CC)CC)cc3c2=O)CC1`, the max response was -2.19% (inactive). For `CC(C)Oc1c(Br)cc(Br)cc1/C=N/NC(N)=S`, the max response was -0.405% (inactive). For `O=C(CC1NCCNC1=O)Nc1ccc(Oc2ccccc2)cc1` (configuration not stated), the max response was 30% (active). In the case of `Cc1nc(SCC(=O)Nc2cc(C)on2)c2c(C)c(C)sc2n1`, the max response is reported as -2.36% (inactive). For `CCOC(=O)CC1COCCN1C(=O)c1cc(COc2ccc(F)c(F)c2)on1` (configuration not stated), the max response was 38.7% (active). With `Cc1cc(Cl)ccc1C(=O)C1CCCN(C(=O)CCN2CCCO2)C1` (configuration not stated) the max response was -2.88% (inactive). For `CC(=O)c1cccc(NC(=S)N2CCN(S(C)(=O)=O)CC2)c1`, the max response was 3.24% (inactive). For `CCOc1ccc(NC(=S)N2CCC(NC(=O)c3ccccc3)CC2)cc1`, the max response was -1.64% (inactive). With `CC(C)C(=O)Nc1ccc2oc(=O)ccc2c1` the max response was -3.4% (inactive).
